Shown are actives, neighbours in structure and some others; about 22% of the full set was active somewhere.
Pf growth 48h: inhibits P. falciparum growth in the first generation, 48 h | P. falciparum luciferase growth in erythrocytes, 48 h | Potency, µM (top dose mostly 28.7 µM), actives largely listed as inhibitors | 310,000 tested, 5.9% active
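Here the parasites carry a stable luciferase gene and grow inside erythrocytes in Albumax-based RPMI medium with compound for one erythrocytic cycle. Activity is scored as loss of luminescent signal.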
LmPK inh: LmPK (Leishmania mexicana) enzyme inhibition; Q27686; purified LmPK, Kinase-Glo ATP luminescence, 1 h; 290,000 tested, 0.37% active; Potency, µM (highest dose often 57.5 µM), most hits filed as inhibitors
Target sequence (Q27686 whole entry, looked up): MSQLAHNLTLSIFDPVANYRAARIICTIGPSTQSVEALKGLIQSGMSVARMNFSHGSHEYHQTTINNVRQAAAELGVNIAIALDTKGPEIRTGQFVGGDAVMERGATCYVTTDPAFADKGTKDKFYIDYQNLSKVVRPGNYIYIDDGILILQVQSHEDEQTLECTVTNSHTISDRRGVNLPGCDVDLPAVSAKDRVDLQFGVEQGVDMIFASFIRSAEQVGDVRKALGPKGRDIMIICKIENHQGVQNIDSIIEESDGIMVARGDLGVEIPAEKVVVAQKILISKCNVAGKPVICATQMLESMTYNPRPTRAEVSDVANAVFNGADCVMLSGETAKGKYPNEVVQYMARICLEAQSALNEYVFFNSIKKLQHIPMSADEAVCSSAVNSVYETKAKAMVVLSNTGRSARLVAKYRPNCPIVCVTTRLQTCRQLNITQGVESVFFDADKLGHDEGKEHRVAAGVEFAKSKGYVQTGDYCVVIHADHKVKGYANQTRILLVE
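In 50 mM imidazole pH 7.2 with 7 mM MgCl2, LmPK (0.1 nM) turned over PEP (0.5 mM) and ADP (0.1 mM) for 1 h at room temperature. Luciferase read-out of ATP.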
Shiga inhibitor: inhibitors of Shiga toxin in Vero cells. 290,000 tested, 9.2% active. inhibition, % at 38.7 µM. Vero cells, Shiga toxin protein synthesis inhibition reporter; in the data active = inhibition mostly above about 28%, no sharp cut-off; inactive = mostly below about 43%
CHX counter: affects cycloheximide protein synthesis inhibition readout, counter-screen. cell reporter, cycloheximide protein synthesis inhibition counterscreen. max response, %. 300,000 tested, 12% active. AID 2314; in the data active = max response mostly above about 13%, no sharp cut-off; inactive = mostly below about 14%; note: read at 38.3 µM for the half of the compounds with a filed dose
Pf growth 96h: P. falciparum growth inhibition at 96 hours; P. falciparum luciferase reporter growth, 96 h; Potency, µM (top dose mostly 28.7 µM), usual class: inhibitors; 320,000 tested, 6.9% active; AID 504834
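Readout is luminescence from an integrated firefly luciferase in P. falciparum. Red cells, 2% hematocrit and 0.05% parasitemia final, were cultured with compound through two parasite generations (96 hours) at 37 C, 5% CO2.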
Large screens that a line does not name were inactive. Unless noted, calls come from the whole dose curve; as a rule, active = well fitted inhibition curve with a large enough effect; inconclusive = small, poorly fitted or top-dose-only effect, or another doubt; inactive = no such curve, though single readings can be large or run the other way.

CC[C@H](C)[C@H](NC(=O)[C@H](Cc1ccc(O)cc1)NC(=O)CNC(=O)[C@@H]1CCCN1C(=O)[C@H](CC(=O)O)NC(=O)[C@@H](N)CS)C(=O)NCC(=O)N[C@@H](CO)C(=O)N[C@@H](CCCN=C(N)N)C(N)=O	none (no result: Pf growth 48h, LmPK inh, Pf growth 96h)
Cc1[nH]c2ccccc2c1/C=N/NC(=O)C1CC1(c1ccccc1)c1ccccc1 (stereo not drawn)	Pf growth 48h inconclusive
CCC(C)C(N)C(=O)O (stereo not drawn)	none (no result: LmPK inh, Shiga inhibitor, CHX counter)
COc1cccc(-c2csc(N3CCN(CC(=O)NNC(=O)c4ccco4)CC3)n2)c1	none
COc1ccc2c(C)cc3n[nH]c(=S)n3c2c1	none
CC(C)(C)C(=O)Nc1ccc(/C=C/C(=O)c2ccco2)cc1	CHX counter 25, Pf growth 96h inconclusive (no result: Shiga inhibitor)
CCCN(C(=O)COC(=O)c1nc2nc(C)cc(C)n2n1)C1CCS(=O)(=O)C1 (stereo not drawn)	none (no result: LmPK inh, Shiga inhibitor, CHX counter)
CC1=C(C(=O)OC2CCCC2)C(c2coc3ccccc3c2=O)C2=C(CCCC2=O)N1 (stereo not drawn)	Pf growth 48h inconclusive
Cc1ccc2sc(-c3ccc(NC(=O)c4cc(-n5cnnc5)ccc4Cl)cc3)nc2c1	Shiga inhibitor 134.2, CHX counter 62.2, Pf growth 96h inconclusive
O=C(CSc1nncn1-c1cccnc1)Nc1cccc(C(F)(F)F)c1	none
CC(C)CCNC(=O)C(c1ccco1)N(Cc1ccccc1)C(=O)c1snc(C(N)=O)c1N (stereo not drawn)	Pf growth 48h inconclusive (no result: Pf growth 96h)
C=CCOc1ccc(Br)cc1CNC(C)(C)CO	none
NS(=O)(=O)c1ccc(NC(=O)COC(=O)CCC2CCCC2)cc1	none
Cc1c(C(=O)N(CCO)Cc2ccccc2)oc2c(F)cccc12	Shiga inhibitor 32, CHX counter 35, Pf growth 96h inconclusive
CC(C)S(=O)(=O)c1ccc(C(=O)Nc2ccc(F)cc2F)cn1	none
CCOc1cc(/C=N/NC(=O)c2ccc(N(C)S(=O)(=O)c3ccccc3)cc2)ccc1OC	none
CC(OC(=O)c1ccc(O)cc1)C(=O)Nc1nc(-c2ccccc2)cs1 (stereo not drawn)	Pf growth 48h 6.57µM, Pf growth 96h inconclusive (no result: LmPK inh, Shiga inhibitor, CHX counter)
Fc1ccccc1OCCSc1nnnn1-c1ccccc1	Shiga inhibitor 83.7, CHX counter 47.3
Cc1c(C(=O)N/N=C/c2ccc(N(C)C)cc2)[nH]c2ccc(Cl)cc12	Pf growth 96h 1.9µM
O=C(OCC(=O)N1CCN(Cc2ccccc2)CC1)c1cc(Cl)ccc1[N+](=O)[O-]	none (no result: LmPK inh, Shiga inhibitor, CHX counter)
CCOc1ccccc1CNC(=O)CCc1cn(CC)c2ccccc12	Pf growth 48h 15µM
CC(=O)Oc1ccc(C(=O)[C@H]2[C@H]3C(=O)N(c4ccc(C)cc4)C(=O)[C@H]3[C@@H]3C=CC=NN32)cc1	Shiga inhibitor 46.3, CHX counter 23.5
CC(OC(=O)CCCN=C1NS(=O)(=O)c2ccccc21)C(=O)NC1CCCCC1C (stereo not drawn)	none
CCC1Oc2ccc(C)cc2N(CC(=O)N(Cc2cccnc2)Cc2cccc(F)c2)C1=O (stereo not drawn)	Pf growth 48h 12µM
CC(NCc1cc(Br)ccc1OCC(N)=O)C12CC3CC(CC(C3)C1)C2 (stereo not drawn)	Pf growth 48h inconclusive (no result: Shiga inhibitor)
C=CCN(c1ccccc1)S(=O)(=O)c1cccc(C(=O)NCC(c2ccc(OC)cc2)N2CCCCC2)c1 (stereo not drawn)	Pf growth 48h 10µM, Pf growth 96h inconclusive (no result: LmPK inh, Shiga inhibitor, CHX counter)
Cc1ccc(CNC(=O)c2ccc(C#CC(C)(C)O)s2)cc1	Pf growth 96h inconclusive (no result: Pf growth 48h)
O=C(NCc1ccccn1)Nc1cc(Cl)ccc1Cl	Shiga inhibitor 90, Pf growth 96h inconclusive
O=C(C1CCCN(c2ncccn2)C1)N1CCc2ccccc21 (stereo not drawn)	none
O=c1c2ccccc2nc(-c2ccco2)n1CCc1ccc(O)cc1	Pf growth 48h inconclusive, Pf growth 96h inconclusive
O=C(NCCOCCOCCNC(=O)c1cccnc1)c1cccnc1	CHX counter 17
CC(=O)NC1Sc2ccccc2N=C1c1ccccc1 (stereo not drawn)	LmPK inh inconclusive, Shiga inhibitor 111.1, CHX counter 42.8, Pf growth 96h inconclusive
CCOC(=O)c1c(C)n(C)c2ccc(OC)c(NC(=O)CN3CCN(C(=O)c4ccco4)CC3)c12	Pf growth 48h 5.22µM, Pf growth 96h inconclusive
Cc1ccccc1-c1nnc(SCC(=O)N2CCCC2)o1	Shiga inhibitor 80, CHX counter 44
CC(=O)Nc1cccc(-c2csc(NCc3ccccc3)n2)c1	Pf growth 48h inconclusive, CHX counter 11.0, Pf growth 96h 10.4µM
Cc1ccccc1-c1noc(CCC(=O)NCC2CCCO2)n1 (stereo not drawn)	none (no result: Pf growth 96h)
CCOc1ccccc1NC(=O)C1CCCN1C(=O)OCc1ccccc1 (stereo not drawn)	Pf growth 96h 9.3µM
CCOc1ccc2nc(NC(=O)NC3CCCCC3)sc2c1	Pf growth 48h inconclusive
COc1ccc(CC(=O)Nc2ccc(N3CCOCC3)cc2)cc1OC	Pf growth 48h inconclusive
COc1ccc(C(=O)Nc2ccc(NC(=O)Cc3ccccc3)cn2)cc1	CHX counter 20, Pf growth 96h inconclusive
NC(=O)CSc1nc(-c2ccccc2)nc2c1CCCC2	Pf growth 96h 7.4µM
Cc1nnc(SCC(=O)NC(=O)Nc2ccc3c(c2)OCCO3)n1N	Shiga inhibitor 50.4, CHX counter 39.1
CCOC(=O)NC(=O)c1cn(CCN(C)C)c(=O)[nH]c1=O	none
Cn1c(=O)[nH]c(=O)c2c1nc(SCc1ccccc1Cl)n2CC(N)=O	none
Cc1ccc(S(=O)(=O)N2CCCc3ccccc32)cc1C	Shiga inhibitor 23, CHX counter 17
COc1ccc(N(CC(=O)N2CCN(c3ccc(F)cc3)CC2)S(=O)(=O)c2c(C)noc2C)cc1	Pf growth 48h inconclusive, Pf growth 96h 1.9µM
O=C(/C=C/c1ccc(-c2ccccc2)o1)c1ccccc1	Shiga inhibitor 72, CHX counter 74
Cc1ccc(NC(=O)C2c3ccccc3Oc3ccccc32)c(C)c1	none
CN(C(=O)c1cccc(Br)c1)C1CCS(=O)(=O)C1 (stereo not drawn)	none (no result: LmPK inh, Shiga inhibitor, CHX counter)
CCCSc1ccc(-c2nn(-c3ccccc3)cc2/C=C(/C#N)C(=O)N2CCOCC2)cc1	Pf growth 48h inconclusive, CHX counter 16.3, Pf growth 96h inconclusive
Brc1nnc2n1-c1ccccc1Sc1ccccc1-2	Pf growth 48h 11.7µM, Pf growth 96h 8.28µM
CCOc1ccc(/C=N/NC(=O)c2ccccc2O)cc1CN1CC2CC(C1)c1cccc(=O)n1C2 (stereo not drawn)	Pf growth 48h inconclusive, Pf growth 96h 13µM (no result: LmPK inh, Shiga inhibitor, CHX counter)
COc1ccc2c(c1OC)C(=O)N1c3ccccc3C(=O)N(c3ccccc3F)C21 (stereo not drawn)	Pf growth 48h 10.4µM, Pf growth 96h 11.7µM
CN(C)CC(CCCCC(CN(C)C)C(=O)c1ccccc1)C(=O)c1ccccc1 (stereo not drawn)	Pf growth 48h inconclusive, Pf growth 96h inconclusive
Cc1ccc(-n2c(C)c(C)c3c(NCCO)ncnc32)cc1	Shiga inhibitor 61.0, CHX counter 39.7
COc1nc(Nc2cccc(F)c2)nc(OC)n1	CHX counter 20 (no result: Shiga inhibitor)
CN1CCC(=NNC(=O)c2ccco2)CC1	Shiga inhibitor 78.6, CHX counter 66.6, Pf growth 96h inconclusive
CN(Cc1c(C(=O)N/N=C/c2ccc(O)cc2)nnn1-c1nonc1N)c1ccccc1	none

Screening results deposited in PubChem by National Center for Advancing Translational Sciences (NCATS).
